# Several values for one entry are separate records, joined by “and”; a condition that tells them apart may be missing. Equal entries are not always repeated. Some compounds were tested as several samples or in several runs, with calls that do not always agree. Activity calls are given as the source filed them. How the source made its calls: active means hit-call score of the fitted dose curve at least 0.9, where 1 is the maximum; inactive means score below 0.9.
# Assay: BSK_IMphg_SRB.Mphg: Macrophage Viability Assessment in the BioMAP Diversity Plus: IMphg Assay (AID 2284295)
# Conditions: primary human endothelial cells with macrophages
# Experimental: BSK_IMphg is a cell-based, multiplexed-readout assay that uses venular endothelial cells and macrophages, a human vascular primary cell, with measurements taken at 24 hours after chemical dosing in a microplate: 96-well plate.BSK_IMphg_SRB.Mphg is an assay component measured in the BSK_IMphg assay. It measures […] related to cell death using Sulforhodamine staining technology.Data from the assay component BSK_IMphg_SRB.Mphg was analyzed at the endpoint, BSK_IMphg_SRB.Mphg, in the positive analysis fitting direction relative to DMSO as the negative control and baseline of activity. Using a type of viability reporter, gain or loss-of-signal activity can be used to understand protein changes. To generalize the intended target to other relatable targets, this assay endpoint is annotated to the 'cell morphology' intended target family, where the subfamily is 'cell conformation'.
# The levels of cell surface (or secreted, indicated by the prefix "s") biomarker endpoints were measured by ELISA. Overt cytotoxicity to cells in confluent adherent cultures (all systems other than the BT system) was assessed by measuring total protein levels using sulforhodamine B (SRB) staining in parallel cultures at the time of biomarker measurements, indicated as SRB endpoints. For proliferation assays for adherent cell types, individual cell types are cultured at sub-confluence and relative cell numbers quantified by SRB staining at time points optimized for each system (48 h: 3C and CASM3C systems; 72 h: BT and HDF3CGF systems; 96 h: SAg system). SRB was performed by staining cells with 0.1% SRB after fixation with 10% TCA and reading wells at 560 nm.Viability and proliferation of PBMC (T cells) was quantified by Alamar Blue reduction for the SAg and BT systems. For PBMC viability (referred to as PBMC Cytotoxicity within the assay endpoint names), cells were plated (75,000/well in a 96-well plate) and then chemical samples added for 1 h before addition of activators, SEB and TSST-1 (20 ng/mL final concentration each). Cells were incubated for 90 h. Then, Alamar Blue (20 uL/well) (Invitrogen, Cat DAL1100) was added for 6 h, and the plates were read with a fluorescence microplate reader at 546/580 nm (excitation/emission). For PBMC proliferation, cells were plated and activated as above but incubated for only 16 h prior to addition of Alamar Blue. Plates were read after 6 h.
SMILES,outcome,AC50
COC(=O)C(F)(F)C(F)(F)OC(F)(C(F)(F)F)C(F)(F)OC(F)=C(F)F (stereo unspecified),inactive,
C=CC(=O)OCC(F)(F)C(F)F,inactive,
O=C(O)C(F)(OC(F)(F)C(F)(F)C(F)(F)F)C(F)(F)F (stereo unspecified),inactive,30 µM (active)
OCC(F)(F)OC(F)(F)C(F)(F)OC(F)(F)CO,inactive,
O=C(O)C(F)(F)OC(F)(F)C(F)(F)OC(F)(F)C(=O)O,inactive,
O=C(O)C(F)(F)OC(F)(F)C(F)(F)OC(F)(F)F,inactive,11.3 µM (active)
O=C(O)C(F)(F)C(F)(F)C(=O)O,inactive,
O=S(=O)(F)C(F)(F)C(F)(F)C(F)(F)C(F)(F)C(F)(F)C(F)(F)C(F)(F)C(F)(F)F,inactive,
O=C(O)C=CC(F)(C(F)(F)F)C(F)(F)F,inactive,
CC(O)C(F)(F)C(F)(F)F (stereo unspecified),inactive,
OCC(F)(F)OC(F)(F)C(F)(F)OC(F)(F)C(F)(F)OC(F)(F)F,,21 µM (active) and 15.3 µM (active)
NC(=O)C(F)(F)C(F)(F)F,inactive,
FC(F)(F)C(F)(C(F)(F)F)C(F)(F)C(F)(F)CC1CO1 (stereo unspecified),inactive,
OCC(F)(F)OC(F)(F)C(F)(F)OC(F)(F)C(F)(F)OC(F)(F)CO,inactive,
